The panel holds about 83,000 compounds, 20% with a hit somewhere; the sample as a whole holds those more often.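 Activity criterion: percent growth below 10, measured after cells in 96-well plates were exposed to a single compound concentration for 48 hours.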 Unmarked numbers belong to inactive results. Active and inactive are the calls of the source.
What follows are molecules tested on HL-60(TB) leukemia (assay: NCI-60 one-dose screen, 48 h (100 = growth as untreated, 0 = no growth, -100 = all killed)). Settings: 10 µM unless noted.

Structure (SMILES) | growth
O=C1OCC2=C1C(c1ccccc1)c1cc3c(cc1N2CCO)OCCO3 (stereo not drawn) | -14.1% (active)
N#Cc1c(NC(=O)c2ccco2)[n+]([O-])c2cc(F)c(F)cc2[n+]1[O-] | 38%
COc1ccc(-c2nn(-c3ccc(NC(=O)c4ccc(Cl)c(Cl)c4)cc3)cc2-c2ccncc2)cc1Cl | 13.5%

Source: PubChem BioAssay (NCI)
